Common to all, as to experiment: DAPPL (digital affinity profiling via proximity ligation, sequencing); 10 mM Tris-HCl pH 7.5, 50 mM NaCl, 1 mM DTT, 4% glycerol, room temperature, 30 min; GST-TFs on glutathione beads, 16-mer random dsDNA library, 0.1% formaldehyde crosslink after washing; high values mean tight binding
For one experiment, the target named is T1, FEV (Homo sapiens, UniProt Q99581 1-238).
T1 sequence: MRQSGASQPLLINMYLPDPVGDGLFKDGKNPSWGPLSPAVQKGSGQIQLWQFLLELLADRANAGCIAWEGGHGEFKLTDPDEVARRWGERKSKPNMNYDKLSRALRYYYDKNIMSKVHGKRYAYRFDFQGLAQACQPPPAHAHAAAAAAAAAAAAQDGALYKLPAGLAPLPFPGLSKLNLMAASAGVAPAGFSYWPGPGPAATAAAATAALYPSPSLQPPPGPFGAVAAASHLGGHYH
The settings on record: protein: recombinant; tags: N-terminal GST; dsDNA, one strand shown. An outline of the steps:
(§1)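 Human transcription factors were made in yeast as GST fusions, captured on glutathione beads and barcoded with DNA. With a tag-only sample included, the pool was incubated with 200 nmole of a random double-stranded 16-mer DNA library in Tris/NaCl/DTT/glycerol buffer at room temperature for 30 min, then crosslinked with 0.1% formaldehyde after washing, ligated by proximity, amplified and sequenced. For binding signal, each hexamer's read frequency for a factor is divided by its frequency for the tag-only sample.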

For a further experiment, the target named is ETV5 (Homo sapiens, UniProt P41161 1-510). The settings on record: protein: recombinant; tags: N-terminal GST; dsDNA, one strand shown. An outline of the steps:
as §1

A further experiment concerns the target HSF1 (Homo sapiens, UniProt Q00613 1-529). The settings on record: protein: recombinant; tags: N-terminal GST; chain copies: 3; dsDNA, one strand shown. An outline of the steps: as §1
The next experiment concerns the target T2, SPIC (Homo sapiens, UniProt Q8N5J4 1-248).
T2 sequence: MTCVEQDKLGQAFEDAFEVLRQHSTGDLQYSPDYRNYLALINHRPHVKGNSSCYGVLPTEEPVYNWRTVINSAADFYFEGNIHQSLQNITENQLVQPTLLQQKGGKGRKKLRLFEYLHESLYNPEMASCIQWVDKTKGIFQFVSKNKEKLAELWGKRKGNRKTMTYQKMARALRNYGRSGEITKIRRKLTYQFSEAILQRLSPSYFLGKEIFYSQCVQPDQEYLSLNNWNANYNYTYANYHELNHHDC
The settings on record: protein: recombinant; tags: N-terminal GST; dsDNA, one strand shown. The method, boiled down:
as §1

The next experiment addresses ELF4 (Homo sapiens, UniProt Q99607 1-663). The settings on record: protein: recombinant; tags: N-terminal GST; dsDNA, one strand shown. An outline of the steps: as §1
In another experiment the target is T3, ELK4 (Homo sapiens, UniProt P28324-2 1-405).
T3 sequence: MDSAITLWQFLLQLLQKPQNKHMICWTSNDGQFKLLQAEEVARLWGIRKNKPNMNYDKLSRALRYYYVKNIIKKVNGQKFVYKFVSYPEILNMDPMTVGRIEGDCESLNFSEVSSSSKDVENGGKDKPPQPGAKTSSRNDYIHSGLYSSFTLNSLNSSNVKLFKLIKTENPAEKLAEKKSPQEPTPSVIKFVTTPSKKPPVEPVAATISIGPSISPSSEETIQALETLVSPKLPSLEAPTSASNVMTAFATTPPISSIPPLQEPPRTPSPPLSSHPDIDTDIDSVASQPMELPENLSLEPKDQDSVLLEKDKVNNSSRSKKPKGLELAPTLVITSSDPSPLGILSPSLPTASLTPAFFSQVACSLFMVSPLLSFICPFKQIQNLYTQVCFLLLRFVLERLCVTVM
The settings on record: protein: recombinant; tags: N-terminal GST; dsDNA, one strand shown. The method, boiled down:
as §1

The target in another experiment is T4, ETV2 (Homo sapiens, UniProt O00321 1-342).
T4 sequence: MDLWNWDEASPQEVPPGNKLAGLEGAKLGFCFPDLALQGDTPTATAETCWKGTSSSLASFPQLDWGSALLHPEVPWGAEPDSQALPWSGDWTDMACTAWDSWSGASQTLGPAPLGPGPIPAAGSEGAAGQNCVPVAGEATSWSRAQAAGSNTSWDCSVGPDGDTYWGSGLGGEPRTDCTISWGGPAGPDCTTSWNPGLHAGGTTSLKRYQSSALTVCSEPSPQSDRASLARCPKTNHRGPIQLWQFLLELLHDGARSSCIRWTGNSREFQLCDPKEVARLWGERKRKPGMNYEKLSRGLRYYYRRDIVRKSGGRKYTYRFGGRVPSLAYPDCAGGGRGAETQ
The settings on record: protein: recombinant; tags: N-terminal GST; dsDNA, one strand shown. The method, boiled down: as §1

For the next experiment, the target named is T5, ELF3 (Homo sapiens, UniProt P78545 1-371).
T5 sequence: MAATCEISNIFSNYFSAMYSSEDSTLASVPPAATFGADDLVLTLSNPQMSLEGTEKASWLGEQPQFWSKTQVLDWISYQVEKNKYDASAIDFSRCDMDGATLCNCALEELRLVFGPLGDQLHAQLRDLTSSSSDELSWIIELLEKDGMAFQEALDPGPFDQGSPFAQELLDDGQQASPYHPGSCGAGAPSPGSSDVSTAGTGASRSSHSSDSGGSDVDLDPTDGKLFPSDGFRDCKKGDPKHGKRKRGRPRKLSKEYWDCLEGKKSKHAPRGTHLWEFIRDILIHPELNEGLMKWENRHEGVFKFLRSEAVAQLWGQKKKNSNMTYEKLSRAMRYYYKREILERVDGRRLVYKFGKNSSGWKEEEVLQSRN
The settings on record: protein: recombinant; tags: N-terminal GST; dsDNA, one strand shown. The method, boiled down:
as §1

For another experiment, the target named is CRX (Homo sapiens, UniProt O43186 1-299). The settings on record: protein: recombinant; tags: N-terminal GST; dsDNA, one strand shown. An outline of the steps: as §1
In another experiment the target is ETV1 (Homo sapiens, UniProt P50549 1-477). The settings on record: protein: recombinant; tags: N-terminal GST; dsDNA, one strand shown. An outline of the steps: as §1
Another experiment addresses T6, ERF (Homo sapiens, UniProt P50548 1-548).
T6 sequence: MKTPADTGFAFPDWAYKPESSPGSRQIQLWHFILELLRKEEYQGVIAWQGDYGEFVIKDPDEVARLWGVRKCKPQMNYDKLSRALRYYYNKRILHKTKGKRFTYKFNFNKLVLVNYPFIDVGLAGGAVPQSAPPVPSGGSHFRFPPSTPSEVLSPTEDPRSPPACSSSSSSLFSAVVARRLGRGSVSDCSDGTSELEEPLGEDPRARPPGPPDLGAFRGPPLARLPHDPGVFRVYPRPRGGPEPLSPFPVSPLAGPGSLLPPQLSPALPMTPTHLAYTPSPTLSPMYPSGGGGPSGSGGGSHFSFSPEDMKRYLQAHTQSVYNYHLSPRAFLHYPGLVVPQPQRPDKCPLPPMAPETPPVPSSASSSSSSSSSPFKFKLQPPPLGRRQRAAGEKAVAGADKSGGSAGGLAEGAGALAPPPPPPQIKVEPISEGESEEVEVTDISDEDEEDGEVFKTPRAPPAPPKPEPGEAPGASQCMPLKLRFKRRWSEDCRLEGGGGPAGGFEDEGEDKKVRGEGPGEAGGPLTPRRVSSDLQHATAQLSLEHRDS
The settings on record: protein: recombinant; tags: N-terminal GST; dsDNA, one strand shown. An outline of the steps: as §1

A further experiment has as its target T7, ETV3L (Homo sapiens, UniProt Q6ZN32 1-361).
T7 sequence: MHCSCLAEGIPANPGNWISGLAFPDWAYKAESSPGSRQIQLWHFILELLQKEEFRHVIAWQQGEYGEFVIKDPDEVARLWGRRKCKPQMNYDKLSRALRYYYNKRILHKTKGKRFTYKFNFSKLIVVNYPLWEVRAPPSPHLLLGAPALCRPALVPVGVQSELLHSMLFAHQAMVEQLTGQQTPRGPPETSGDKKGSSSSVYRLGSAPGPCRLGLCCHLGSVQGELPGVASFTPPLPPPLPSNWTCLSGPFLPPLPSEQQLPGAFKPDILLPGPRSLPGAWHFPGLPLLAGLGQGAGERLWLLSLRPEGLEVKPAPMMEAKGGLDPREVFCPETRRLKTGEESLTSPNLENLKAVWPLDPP
The settings on record: protein: recombinant; tags: N-terminal GST; dsDNA, one strand shown. The method, boiled down:
as §1

The target in the next experiment is T8, ETS2 (Homo sapiens, UniProt P15036 1-469).
T8 sequence: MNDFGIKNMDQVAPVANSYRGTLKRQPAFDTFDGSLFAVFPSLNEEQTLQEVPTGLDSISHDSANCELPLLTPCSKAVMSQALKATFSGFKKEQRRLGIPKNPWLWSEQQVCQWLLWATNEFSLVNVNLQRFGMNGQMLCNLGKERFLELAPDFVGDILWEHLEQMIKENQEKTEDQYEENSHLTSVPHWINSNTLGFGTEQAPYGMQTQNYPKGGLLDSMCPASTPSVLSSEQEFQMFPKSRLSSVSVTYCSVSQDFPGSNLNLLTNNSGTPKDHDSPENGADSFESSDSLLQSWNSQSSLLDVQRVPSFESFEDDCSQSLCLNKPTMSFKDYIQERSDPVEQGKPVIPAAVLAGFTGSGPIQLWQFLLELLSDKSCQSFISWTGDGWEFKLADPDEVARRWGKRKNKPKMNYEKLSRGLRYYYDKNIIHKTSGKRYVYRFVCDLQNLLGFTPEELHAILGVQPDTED
The settings on record: protein: recombinant; tags: N-terminal GST; dsDNA, one strand shown. An outline of the steps:
as §1

For a further experiment, the target named is T9, SPDEF (Homo sapiens, UniProt O95238 1-335).
T9 sequence: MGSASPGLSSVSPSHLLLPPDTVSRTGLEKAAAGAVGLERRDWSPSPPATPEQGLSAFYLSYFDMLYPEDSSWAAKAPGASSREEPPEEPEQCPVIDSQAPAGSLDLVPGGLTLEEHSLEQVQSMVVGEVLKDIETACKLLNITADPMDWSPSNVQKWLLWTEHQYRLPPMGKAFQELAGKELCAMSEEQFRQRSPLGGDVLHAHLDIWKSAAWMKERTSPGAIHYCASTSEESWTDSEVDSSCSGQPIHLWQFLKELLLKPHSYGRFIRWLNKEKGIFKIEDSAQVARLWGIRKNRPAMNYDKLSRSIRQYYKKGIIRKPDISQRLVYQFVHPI
The settings on record: protein: recombinant; tags: N-terminal GST; dsDNA, one strand shown. An outline of the steps: as §1

For the next experiment, the target named is T10, ETV7 (Homo sapiens, UniProt Q9Y603 1-341).
T10 sequence: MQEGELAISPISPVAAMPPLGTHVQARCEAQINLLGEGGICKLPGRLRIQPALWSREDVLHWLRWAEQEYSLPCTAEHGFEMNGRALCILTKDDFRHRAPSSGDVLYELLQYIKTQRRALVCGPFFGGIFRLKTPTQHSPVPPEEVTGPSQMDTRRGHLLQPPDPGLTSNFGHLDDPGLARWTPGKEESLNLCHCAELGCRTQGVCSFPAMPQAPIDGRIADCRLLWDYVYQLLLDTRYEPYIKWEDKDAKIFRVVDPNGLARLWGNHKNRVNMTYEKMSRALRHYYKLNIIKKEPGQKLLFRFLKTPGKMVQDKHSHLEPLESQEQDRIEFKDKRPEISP
The settings on record: protein: recombinant; tags: N-terminal GST; dsDNA, one strand shown. The method, boiled down:
as §1

For another experiment, the target named is T11, ELF5 (Homo sapiens, UniProt Q9UKW6-2 1-255).
T11 sequence: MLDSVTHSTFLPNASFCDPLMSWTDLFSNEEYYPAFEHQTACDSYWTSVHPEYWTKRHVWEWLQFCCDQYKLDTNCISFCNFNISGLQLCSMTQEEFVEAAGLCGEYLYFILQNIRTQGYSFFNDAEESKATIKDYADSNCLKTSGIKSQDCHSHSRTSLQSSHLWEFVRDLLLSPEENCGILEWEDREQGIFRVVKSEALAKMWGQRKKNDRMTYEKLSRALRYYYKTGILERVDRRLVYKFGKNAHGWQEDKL
The settings on record: protein: recombinant; tags: N-terminal GST; dsDNA, one strand shown. An outline of the steps: as §1

The next experiment addresses T12, ETV3 (Homo sapiens, UniProt P41162-2 1-143).
T12 sequence: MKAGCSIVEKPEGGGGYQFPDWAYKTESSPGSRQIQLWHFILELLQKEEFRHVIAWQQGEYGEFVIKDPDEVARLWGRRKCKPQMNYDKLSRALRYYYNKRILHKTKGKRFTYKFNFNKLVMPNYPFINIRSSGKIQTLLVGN
The settings on record: protein: recombinant; tags: N-terminal GST; dsDNA, one strand shown. An outline of the steps:
as §1

In a further experiment the target is ETV6 (Homo sapiens, UniProt P41212 1-452). The settings on record: protein: recombinant; tags: N-terminal GST; dsDNA, one strand shown. The method, boiled down: as §1
ETV6, sequence (P41212 whole entry): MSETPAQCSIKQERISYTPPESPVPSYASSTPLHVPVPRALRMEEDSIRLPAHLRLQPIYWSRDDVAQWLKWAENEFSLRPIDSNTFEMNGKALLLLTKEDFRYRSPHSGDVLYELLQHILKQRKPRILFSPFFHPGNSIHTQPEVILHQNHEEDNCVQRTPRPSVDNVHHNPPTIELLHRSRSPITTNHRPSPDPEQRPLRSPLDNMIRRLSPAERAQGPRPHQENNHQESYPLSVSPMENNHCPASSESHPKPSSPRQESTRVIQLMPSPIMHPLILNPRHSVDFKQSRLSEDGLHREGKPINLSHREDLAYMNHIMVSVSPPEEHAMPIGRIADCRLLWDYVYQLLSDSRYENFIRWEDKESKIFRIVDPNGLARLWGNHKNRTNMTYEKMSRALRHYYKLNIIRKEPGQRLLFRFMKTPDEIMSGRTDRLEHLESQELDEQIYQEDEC

ETV5, sequence (P41161 whole entry): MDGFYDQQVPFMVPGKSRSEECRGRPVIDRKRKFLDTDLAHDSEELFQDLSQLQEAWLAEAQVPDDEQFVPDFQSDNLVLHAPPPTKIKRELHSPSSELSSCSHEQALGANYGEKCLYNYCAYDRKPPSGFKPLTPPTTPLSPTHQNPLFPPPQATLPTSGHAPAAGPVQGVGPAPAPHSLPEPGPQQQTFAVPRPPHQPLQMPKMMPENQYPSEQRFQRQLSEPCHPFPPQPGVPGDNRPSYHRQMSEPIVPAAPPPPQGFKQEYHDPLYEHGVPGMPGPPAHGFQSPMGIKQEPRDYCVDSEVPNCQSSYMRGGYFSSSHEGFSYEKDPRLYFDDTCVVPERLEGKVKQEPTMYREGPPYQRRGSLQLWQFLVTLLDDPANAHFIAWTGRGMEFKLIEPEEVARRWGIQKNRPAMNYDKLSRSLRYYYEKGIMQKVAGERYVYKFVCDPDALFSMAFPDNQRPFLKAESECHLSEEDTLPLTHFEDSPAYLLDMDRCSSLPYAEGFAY
CRX, sequence (O43186 whole entry): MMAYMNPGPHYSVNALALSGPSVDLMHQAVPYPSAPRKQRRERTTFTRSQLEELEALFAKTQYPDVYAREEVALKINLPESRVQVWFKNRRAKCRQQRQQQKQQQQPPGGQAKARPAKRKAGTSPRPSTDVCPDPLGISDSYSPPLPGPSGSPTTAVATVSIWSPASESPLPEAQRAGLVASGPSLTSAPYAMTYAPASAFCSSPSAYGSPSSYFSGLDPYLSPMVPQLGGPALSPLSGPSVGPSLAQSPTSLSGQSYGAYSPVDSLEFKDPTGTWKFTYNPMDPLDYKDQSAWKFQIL
ETV1, sequence (P50549 whole entry): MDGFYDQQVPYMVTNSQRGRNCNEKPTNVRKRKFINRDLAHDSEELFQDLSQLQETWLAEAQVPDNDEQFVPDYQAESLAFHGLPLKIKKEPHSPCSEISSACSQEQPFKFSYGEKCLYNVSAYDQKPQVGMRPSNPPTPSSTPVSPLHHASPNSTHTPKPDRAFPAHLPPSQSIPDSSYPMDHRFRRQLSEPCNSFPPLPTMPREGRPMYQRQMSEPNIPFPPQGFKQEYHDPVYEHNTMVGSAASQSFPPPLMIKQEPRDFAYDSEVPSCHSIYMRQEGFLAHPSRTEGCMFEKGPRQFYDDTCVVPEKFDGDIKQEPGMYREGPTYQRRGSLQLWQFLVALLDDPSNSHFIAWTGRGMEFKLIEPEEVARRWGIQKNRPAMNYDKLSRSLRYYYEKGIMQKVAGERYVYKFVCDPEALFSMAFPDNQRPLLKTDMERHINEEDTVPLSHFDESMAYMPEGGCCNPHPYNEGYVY
ELF4, sequence (Q99607 whole entry): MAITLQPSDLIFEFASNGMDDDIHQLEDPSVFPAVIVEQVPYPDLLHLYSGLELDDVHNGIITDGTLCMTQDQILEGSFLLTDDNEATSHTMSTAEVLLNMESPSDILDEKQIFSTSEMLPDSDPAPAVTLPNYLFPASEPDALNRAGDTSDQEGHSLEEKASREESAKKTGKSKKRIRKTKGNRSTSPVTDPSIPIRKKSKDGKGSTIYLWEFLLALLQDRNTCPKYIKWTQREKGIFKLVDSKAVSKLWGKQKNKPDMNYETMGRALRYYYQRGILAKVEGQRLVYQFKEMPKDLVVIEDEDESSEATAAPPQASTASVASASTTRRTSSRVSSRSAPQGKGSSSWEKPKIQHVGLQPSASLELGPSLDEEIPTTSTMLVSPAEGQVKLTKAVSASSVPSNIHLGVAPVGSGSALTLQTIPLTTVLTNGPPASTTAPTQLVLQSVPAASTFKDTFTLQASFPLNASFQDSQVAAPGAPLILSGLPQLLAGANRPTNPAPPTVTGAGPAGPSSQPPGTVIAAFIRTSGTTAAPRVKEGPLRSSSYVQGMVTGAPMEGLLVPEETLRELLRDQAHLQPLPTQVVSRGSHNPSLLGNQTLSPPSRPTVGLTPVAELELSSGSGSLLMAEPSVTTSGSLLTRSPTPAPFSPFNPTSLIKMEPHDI
HSF1, sequence (Q00613 whole entry): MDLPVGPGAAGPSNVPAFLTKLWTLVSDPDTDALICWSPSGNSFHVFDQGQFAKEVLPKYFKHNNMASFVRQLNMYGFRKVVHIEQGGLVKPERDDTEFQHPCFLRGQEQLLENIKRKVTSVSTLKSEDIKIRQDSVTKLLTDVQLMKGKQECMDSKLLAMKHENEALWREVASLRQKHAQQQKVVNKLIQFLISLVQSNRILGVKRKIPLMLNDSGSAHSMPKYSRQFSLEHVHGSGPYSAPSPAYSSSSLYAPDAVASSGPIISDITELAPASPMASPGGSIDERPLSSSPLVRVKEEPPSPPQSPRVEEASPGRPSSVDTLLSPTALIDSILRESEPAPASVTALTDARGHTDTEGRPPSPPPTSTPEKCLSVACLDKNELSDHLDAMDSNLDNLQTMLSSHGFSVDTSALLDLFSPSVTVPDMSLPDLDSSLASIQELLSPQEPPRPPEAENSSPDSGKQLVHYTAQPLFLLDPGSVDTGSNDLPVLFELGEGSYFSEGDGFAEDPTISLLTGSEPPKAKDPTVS

Consider TCCGAC, for which the binding signal was 1.68 fold enrichment (6-mer frequency, TF over GST control) in the experiment with FEV; 1.44 fold enrichment (6-mer frequency, TF over GST control) with ETV5; 1.23 fold enrichment (6-mer frequency, TF over GST control) with HSF1; 1.59 fold enrichment (6-mer frequency, TF over GST control) with SPIC; 1.44 fold enrichment (6-mer frequency, TF over GST control) in the experiment with ELF4; 1.43 fold enrichment (6-mer frequency, TF over GST control) in the experiment with ELK4. Further, the binding signal was 1.35 fold enrichment (6-mer frequency, TF over GST control) in the experiment with ETV2; 1.47 fold enrichment (6-mer frequency, TF over GST control) in the experiment with ELF3; 1.25 fold enrichment (6-mer frequency, TF over GST control) with CRX; 1.55 fold enrichment (6-mer frequency, TF over GST control) with ETV1; 1.57 fold enrichment (6-mer frequency, TF over GST control) with ERF; 1.47 fold enrichment (6-mer frequency, TF over GST control) with ETV3L. Further, the binding signal with ETS2 is 1.48 fold enrichment (6-mer frequency, TF over GST control); in the experiment with SPDEF it was 1.43 fold enrichment (6-mer frequency, TF over GST control); in the experiment with ETV7, 1.43 fold enrichment (6-mer frequency, TF over GST control); with ELF5 it was 1.61 fold enrichment (6-mer frequency, TF over GST control); with ETV3, 1.43 fold enrichment (6-mer frequency, TF over GST control); in the experiment with ETV6, 1.55 fold enrichment (6-mer frequency, TF over GST control).

(Values after paper PMC7862700, “An all-to-all approach to the identification of sequence-specific readers for epigenetic DNA modifications on cytosine”.)
